Results from PubChem BioAssay (NCATS).
Inconclusive results are not listed. Active and inactive are the calls of the source. Unless noted, the call rests on the fitted dose curve; in most records, active means well fitted curve in the direction sought with a large enough effect; inconclusive means small, poorly fitted or top-dose-only effect, or another doubt; inactive means no such curve, though single readings can be large; an effect the other way counts as inactive or inconclusive.

How the values were obtained:
[1] = MultiTox-Fluor Cytotoxicity Assay - LYMP1-002 - Live Cells (AID 955);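 further: cells exposed to compound for 16 hours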
Outline: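 After 16 h compound exposure at 37 C, live LYMP1-002 lymphoblastoid cells (2500/well) were quantified by cleavage of cell-permeant GF-AFC substrate, read at 405/510 nm after 60 min. Concentration-response fitted with Hill equation for AC50.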

[2] = MultiTox-Fluor Cytotoxicity Assay - LYMP1-002 - Dead Cells (AID 960); further: nearly all actives have a fitted effect of over 60% in size
Outline: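 Dead-cell fluorescence (Ex/Em 485/520) after 16 h compound exposure at 37 C of LYMP1-002 lymphoblastoid cells in complete medium; AC50 by Hill equation, with data scaled between DMSO and 15 uM tetraoctylammonium bromide.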

[3] = MultiTox-Fluor Cytotoxicity Assay - LYMP1-003 - Dead Cells (AID 961); further: nearly all actives have a fitted effect of over 70% in size
Outline: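 Acute toxicity is scored as increased dead-cell protease activity in human lymphoblastoid LYMP1-003 cells after 16 h compound exposure in complete culture medium. Activity is normalized to DMSO basal and 15 uM tetraoctylammonium bromide as full response.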

[4] = Cell Viability - LYMP1-003 - Assay at 24 hr (AID 963)
Outline: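 Concentration-response qHTS: ATP loss measured by CellTiter-Glo luminescence after 24 h compound exposure at 37 C. Cells were LYMP1-003 human lymphoblastoid, 2500 per well. AC50 derived via standard Hill equation modeling.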

[5] = Cell Viability - LYMP1-003 - Assay at 40 hr (AID 964); further: series mostly up to about 92 µM; nearly all actives have a fitted effect of over 60% in size
Outline: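 Viability is taken as cellular ATP, read by CellTiter-Glo luminescence after 40 h of compound exposure at 37 C. Cells: human lymphoblastoid line LYMP1-003 at 2500/well; AC50 values derived by Hill-equation fitting of concentration-response data.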

[6] = Cell Viability - LYMP2-003 (AID 965);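 further: cells exposed to compounds for 24 h before reading; nearly all actives have a fitted effect of over 50% in size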
Outline: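 CellTiter-Glo luminescence quantified ATP loss after 24 h compound treatment of LYMP2-003 lymphoblastoid cells at 37 C. Titration series were fitted with the standard Hill equation to give AC50.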

[7] = Cell Viability - LYMP2-004 (AID 966); further: nearly all actives have a fitted effect of over 65% in size
Outline: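 AC50 values come from Hill modelling of concentration-dependent loss of intracellular ATP, measured by CellTiter-Glo luminescence. Human LYMP2-004 lymphoblastoid cells (2500/well) were exposed to compound for 24 h at 37 C.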

[8] = Cell Viability - LYMP2-005 (AID 967); further: series mostly up to about 92 µM
Outline: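 LYMP2-005 human lymphoblastoid cells (2500/well) were treated with compounds for 24 h at 37 C. Intracellular ATP was then measured by CellTiter-Glo luminescence after 30 min at room temperature. AC50 values came from Hill-equation fits of qHTS concentration-response data.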

[9] = Cell Viability - LYMP2-009 (AID 968); further: series mostly up to about 92 µM; nearly all actives have a fitted effect of over 55% in size
[10] = target: Pyruvate kinase PKM (Homo sapiens) (UniProt P14618); assay: qHTS Assay for Activators of Human Muscle Pyruvate Kinase (AID 954; active means well fitted curve in the direction sought with a large enough effect, not every such curve was filed as active)
Outline: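 Screening used highly purified human pyruvate kinase M2 under submaximal activity, with PEP at its Km and ADP below Km. After an hour at room temperature, ATP was read by luciferase luminescence.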

Measured: outcome

Pyruvate kinase PKM (Homo sapiens), sequence (P14618 whole entry, looked up): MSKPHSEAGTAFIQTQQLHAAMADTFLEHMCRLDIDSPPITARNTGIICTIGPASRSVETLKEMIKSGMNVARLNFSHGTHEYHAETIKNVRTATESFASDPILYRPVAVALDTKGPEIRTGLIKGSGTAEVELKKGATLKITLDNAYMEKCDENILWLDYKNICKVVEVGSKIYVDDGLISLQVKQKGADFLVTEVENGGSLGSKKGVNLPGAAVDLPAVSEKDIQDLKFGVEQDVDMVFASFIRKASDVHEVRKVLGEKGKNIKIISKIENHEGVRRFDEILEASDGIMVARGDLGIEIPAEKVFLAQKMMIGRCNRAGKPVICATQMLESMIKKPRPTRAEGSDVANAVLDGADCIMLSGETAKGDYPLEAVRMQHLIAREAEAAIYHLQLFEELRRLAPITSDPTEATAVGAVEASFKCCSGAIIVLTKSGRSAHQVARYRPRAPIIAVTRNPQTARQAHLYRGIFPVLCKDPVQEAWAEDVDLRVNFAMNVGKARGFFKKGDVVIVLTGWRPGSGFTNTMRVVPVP

CC(=O)Nc1ccc(C(=O)O)cc1
inactive: [1] | [2] | [3] | [4] | [5] | [6] | [7] | [8] | [9]

CC(=O)Nc1cccc(O)c1
inactive: [1] | [2] | [3] | [4] | [5] | [6] | [7] | [8] | [9]

CCN(CC)C(=O)c1cccc(C)c1
inactive: [1] | [2] | [3] | [4] | [5] | [6] | [7] | [8] | [9]

CC(=O)Nc1ccccc1
inactive: [1] | [2] | [3] | [4] | [5] | [6] | [7] | [8] | [9]

Cc1cc(C)nc(NS(=O)(=O)c2ccc(N)cc2)n1
inactive: [1] | [2] | [3] | [4] | [5] | [6] | [7] | [8] | [9]

CCCCCC(N)=O
inactive: [1] | [2] | [3] | [4] | [5] | [6] | [7] | [8] | [9]

C=CCNC(N)=S
inactive: [1] | [2] | [3] | [4] | [5] | [6] | [7] | [8] | [9]

Cc1c(N(C)C)c(=O)n(-c2ccccc2)n1C
inactive: [1] | [3] | [4] | [5] | [6] | [7] | [8] | [9]

O=C1c2cccc(O)c2C(=O)c2c(O)cccc21
inactive: [1] | [2] | [3] | [4] | [5] | [7] | [8] | [9]

O=C(c1ccccc1)C(O)c1ccccc1 (stereo not drawn)
inactive: [1] | [2] | [3] | [4] | [5] | [6] | [7] | [8] | [9]

CCCCCCCC(=O)OCC(COC(=O)CCCCCCC)OC(=O)CCCCCCC
inactive: [1] | [2] | [3] | [4] | [5] | [6] | [7] | [8] | [9]

FC(F)(F)C(Cl)Br (stereo not drawn)
inactive: [1] | [2] | [3] | [4] | [5] | [6] | [7] | [8] | [9]

NC(=O)CC[C@@H](N)C(=O)O
inactive: [10]

Cc1cc(=O)[nH]c(=S)[nH]1
inactive: [1] | [2] | [3] | [4] | [5] | [6] | [7] | [8] | [9]

CCCC(O)C(CC)CO (stereo not drawn)
inactive: [1] | [2] | [3] | [4] | [5] | [6] | [7] | [8] | [9]

CC1CC(OC(=O)c2ccccc2O)CC(C)(C)C1 (stereo not drawn)
inactive: [1] | [2] | [3] | [4] | [5] | [6] | [7] | [8] | [9]

Nc1ccc(S(=O)(=O)c2ccc(N)cc2)cc1
inactive: [1] | [2] | [3] | [4] | [5] | [6] | [7] | [8] | [9]

CC(=O)NS(=O)(=O)c1ccc(N)cc1
inactive: [1] | [2] | [3] | [4] | [5] | [6] | [7] | [8] | [9]

COc1ccc(O)cc1
inactive: [1] | [2] | [3] | [4] | [5] | [6] | [7] | [8] | [9]

O=C(O)CCCCC1CCSS1 (stereo not drawn)
inactive: [1] | [2] | [3] | [4] | [5] | [6] | [7] | [8] | [9]

CC(=O)OCC(COC(C)=O)OC(C)=O
inactive: [1] | [2] | [3] | [4] | [5] | [6] | [7] | [8] | [9]

CN1C(C)(C)CCCC1(C)C
inactive: [10]

O=C1C(c2[nH]c3ccccc3c2O)=Nc2ccccc21
inactive: [1] | [2] | [3] | [4] | [5] | [6] | [7] | [8] | [9]

CCCCOC(=O)c1ccc(N)cc1
inactive: [1] | [2] | [3] | [4] | [5] | [6] | [7] | [8] | [9]
